The campaign covered roughly 350,000 compounds. About 31,000 (8.9%) were called active. Another 15% or so got no clear call; they are omitted. Shown is part of a subset that was picked to be rich in actives. Values without a mark were called inactive. Calls come from the whole dose curve; as a rule, active = well fitted inhibition curve with a large enough effect; inconclusive = small, poorly fitted or top-dose-only effect; inactive = no such curve, though single readings can be large or run the other way.
target: Histone-lysine N-methyltransferase EHMT2 (Homo sapiens) (UniProt Q96KQ7); assay: qHTS Assay for Inhibitors of Histone Lysine Methyltransferase G9a; conditions: G9a H3K9 monomethylation, AlphaScreen, 2 h; series mostly up to 59 µM; activity, negative = inhibition: at the top concentration; note: nearly all actives have a fitted effect of over 75% in size
Outline: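 Chemiluminescent proximity detection of H3K9 monomethylation, read after 10 min bead incubation in the dark. Reaction: 20 nM G9a, 500 nM biotin-H3K9 peptide, 20 uM SAM cofactor, 2 h, room temperature, following 15 min enzyme-compound preincubation.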
% is set by controls: 0 for no effect and ±100 for the full control effect; potency is the fitted concentration of half-maximal effect.

Chain of Histone-lysine N-methyltransferase EHMT2 (Homo sapiens) (Q96KQ7 913-1193 limits assumed): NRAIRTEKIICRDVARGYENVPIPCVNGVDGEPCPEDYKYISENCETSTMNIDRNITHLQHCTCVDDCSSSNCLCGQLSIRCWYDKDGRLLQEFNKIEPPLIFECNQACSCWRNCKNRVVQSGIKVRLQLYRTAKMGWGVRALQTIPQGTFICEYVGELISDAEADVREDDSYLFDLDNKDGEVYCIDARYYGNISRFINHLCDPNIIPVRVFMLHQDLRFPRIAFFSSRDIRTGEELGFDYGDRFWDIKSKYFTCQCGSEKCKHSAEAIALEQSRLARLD

| Structure (SMILES) | activity, negative = inhibition | Potency |
| --- | --- | --- |
| C=CCn1c(SCc2csc(C)n2)nc2scc(-c3ccc(C)o3)c2c1=O | – | 10 µM (active) |
| CC(C)c1nnc(NC(=O)COC(=O)/C=C/c2ccc([N+](=O)[O-])cc2)s1 | 105% [at 102 µM] | – |
| COc1cc(N=Cc2c(O)c3ccccc3oc2=O)c(OC)cc1Cl | 16.1% [at 0.501 µM] | – |
| COCCn1cnnc1SCC(=O)Nc1cccc(S(=O)(=O)N2CCCCC2)c1 | -9.19% [at 12.7 µM] | – |
| CCN(C(=O)COC(=O)c1sccc1C)c1c(N)n(Cc2ccccc2)c(=O)[nH]c1=O | 4.77% [at 0.501 µM] | – |
| O=C(NNC(=S)NC(=O)c1cn(-c2ccccc2)nc1-c1ccccc1)c1ccncc1 | – | 25.1 µM (active) |
| Cc1nc(C)c(C(=O)Nc2cccc(C)c2C)o1 | – | 44.7 µM (active) |
| CCC(=O)Nc1ccc2nc(SCC(=O)N3CCc4ccccc43)sc2c1 | 5.3% | – |
| COc1ccc(/C=C/C(=O)Nc2ccc3c(c2)OCCO3)cc1OC | -16.2% | – |
| COC(=O)c1nc(NC(=O)c2ccc(C(C)(C)C)cc2)n[nH]1 | – | 31.6 µM (active) |
| COc1cc(OC)cc(C(=O)Nc2ccc3nc(Nc4cccc(C(F)(F)F)c4)cc(C)c3c2)c1 | -2.07% | – |
| Fc1ccc(-c2nn(-c3ccccc3Cl)c3c2cnc2ccccc23)cc1 | 8% | – |
| O=C(NCCC1=CCCCC1)c1ccc2c(c1)N(Cc1ccccc1F)C(=O)c1ccccc1S2(=O)=O | -2.68% | – |
| CCN(C(=O)Cn1c(=O)nc(-c2ccccc2)c2cc(Cl)ccc21)c1cccc(C)c1 | 24.8% | – |
| COc1ccccc1NS(=O)(=O)c1ccc(C)c(C(=O)NCC(c2ccco2)N(C)C)c1 (centres undefined) | 22.9% [at 0.501 µM] | – |
| Cn1c(-c2ccc(F)cc2)cc2onc(-c3ccccc3Cl)c2c1=O | 20.7% [at 2.33 µM] | – |
| O=C1NN(c2ccccc2)C(=O)/C1=C/c1ccc(-c2cccc(C(=O)O)c2)o1 | – | 39.8 µM (active) |
| O=C(/C=C/c1ccccc1[N+](=O)[O-])OC1CCCCC1=O (centres undefined) | -0.9% [at 102 µM] | – |
| CCOC(=O)Nc1sc(C(=O)N(C)C)c(C)c1C(=O)OCC | 27.3% [at 102 µM] | – |
| COCC1CCN(C(=O)CCc2nnc(C3(c4ccc(Cl)cc4)CCC3)o2)C1 (centres undefined) | 11% [at 102 µM] | – |
| COc1cc2cc(CN(CCN3CCCC3)C(=O)Nc3ccccc3Cl)c(=O)[nH]c2cc1OC | – | 50.1 µM (active) |
| CC(C)NC(=O)C(=O)N/N=C/c1ccco1 | 4.44% | – |
| CSc1ncc(Cl)c(C(=O)Nc2ccc(S(=O)(=O)N3CCCC(C)C3)cc2)n1 (centres undefined) | -29.4% | – |
| O=C(CCn1nnnc1CN1CCOCC1)N1CCC(c2ccccc2Cl)C1 (centres undefined) | 68.2% [at 102 µM] | – |
| O=C(Nc1ccc(NC(=O)c2ccc3c(c2)OCO3)cc1)c1cccc(Cl)c1 | 0.511% [at 12.7 µM] | – |
| Cc1ccc(C(=O)CNc2ccc(F)cc2)cc1 | 0.291% | – |
| COc1ccccc1CNC(=O)c1ccc(CS(=O)c2ccccc2Cl)o1 (centres undefined) | 2.15% | – |
| O=C(O)c1cc2c(cc1NC(=O)c1c(F)cccc1Cl)OCCCO2 | -15.3% [at 102 µM] | – |
| O=C(Cn1c(=S)nc2ccccn21)N1CCc2ccccc2C1 | – | 12.6 µM (active) |
